HCV inh = qHTS Assay for Inhibitors of Hepatitis C Virus (HCV) | Huh7.5.1 HCVcc-Cre infection, luciferase reporter, 44 h | Potency, µM (series often up to 41.8 µM), usual class: inhibitors | 3.4% of 340,000 active | AID 651820, 2012; active = well fitted inhibition curve with a large enough effect; inconclusive = small, poorly fitted or top-dose-only effect, or another doubt; inactive = no such curve, though single readings can be large or run the other way
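After 44 h co-culture of compound, cells and HCVcc-Cre (~0.5 moi), substrate is added for 15 min at room temperature and luciferase measured over 15 sec. Cells were seeded at 1,000/well and pre-cultured 4 h.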
Marburg entry inh = qHTS for inhibitors of binding or entry into cells for Marburg Virus. Marburg virus pseudotyped entry inhibition, cell reporter. Potency, µM (highest dose often 37.8 µM), usual class: inhibitors. 1.8% of 300,000 active; calls by dose curve; tested in HEK293 cells
CHX counter = Cycloheximide Counterscreen for Small Molecule Inhibitors of Shiga Toxin; cell reporter, cycloheximide protein synthesis inhibition counterscreen; max response, %; 12% of 300,000 active; AID 2314, 2010; in the data active = max response mostly above about 13%, no sharp cut-off; inactive = mostly below about 14%; also: read at 38.3 µM for the half of the compounds with a filed dose
Shiga toxin inh = A qHTS for Small Molecule Inhibitors of Shiga Toxin; Vero cells, Shiga toxin protein synthesis inhibition reporter; inhibition, % at 38.7 µM; 9.2% of 290,000 active; in the data active = inhibition mostly above about 28%, no sharp cut-off; inactive = mostly below about 43%
FMDV inh = High Throughput Screening for Foot and Mouth Disease Virus Antivirals; FMDV antiviral cell-based qHTS; Potency, µM (top dose mostly 57.9 µM), actives largely listed as inhibitors; 1.2% of 410,000 active; AID 1159524, 2015; calls by dose curve; tested in HEK293T cells; also: read-out not given here; nearly all actives have a fitted effect of over 45% in size
LASV entry inh = qHTS for Inhibitors of binding or entry into cells for Lassa Virus; Lassa virus pseudotype entry inhibition, cell reporter; Potency, µM (titrated, usually from 37.9 µM), hits mostly inhibitors; 1.2% of 300,000 active; calls by dose curve; tested in HEK293 cells; also: nearly all actives have a fitted effect of over 50% in size
Each line names hits and unclear results; the compound was inactive in the other large screens; ! = repeats disagree. In the library only some 13% were active in any assay of this set; here they are far more common.

CCc1ccc(OC(=O)/C=C/c2ccco2)cc1	CHX counter 33, Shiga toxin inh 30 (no result: Marburg entry inh, LASV entry inh)
NNC(=O)c1ccccc1OCCOc1ccccc1	none
CCc1c(C)sc(NC(=O)C2CCCO2)c1C#N (centres undefined)	HCV inh inconclusive, CHX counter 17
CSc1ccc(NC(=O)NCCN2CCc3ccccc3C2)cc1	Marburg entry inh inconclusive, CHX counter 16.2
Cc1ccc(SCc2cn3c(C)cc(C)nc3n2)cc1	Marburg entry inh inconclusive, CHX counter 23, Shiga toxin inh 70
CCS(=O)(=O)c1ncc(Cl)c(C(=O)NCc2ccc(OC)cc2)n1	FMDV inh 25.1µM, LASV entry inh inconclusive (no result: HCV inh, Marburg entry inh, CHX counter, Shiga toxin inh)
O=C(Nc1nc(-c2ccc(Br)cc2)cs1)c1cccnc1	none
O=C(O)CSc1sc(=S)sc1SCC(=O)O	none
Cc1ccccc1Oc1ccc(Oc2ccccc2C)nn1	CHX counter 31, Shiga toxin inh 116 (no result: FMDV inh)
COc1ccc(-n2cc(CNC3CCC(O)CC3)c(-c3cccc(F)c3)n2)cc1 (centres undefined)	Marburg entry inh 18µM
CCOC(=O)C1(Cc2ccc(OC)cc2)CCN(C(=O)CCn2ccc(C)n2)CC1	none
O=C(CCc1ccccc1Cl)Nc1cc(S(=O)(=O)N2CCOCC2)ccc1N1CCCC1	none (no result: CHX counter, Shiga toxin inh)
O=C(N/N=C/c1ccc(O)cc1)c1cc(C2CC2)[nH]n1	none
COc1cccc(/C=N/NC(=O)CNC(=O)c2ccco2)c1O	CHX counter 15 (no result: Marburg entry inh, LASV entry inh)
Cc1cc(C)c(NC(=O)C2CC(=O)N(c3ccc4c(c3)OCCO4)C2)c(C)c1 (centres undefined)	HCV inh inconclusive, Marburg entry inh inconclusive, CHX counter 26.0
CCn1c(SCC(=O)N2CCN(c3ccccc3)CC2)nnc1-c1c[nH]c2ccccc12	HCV inh 8.91µM, FMDV inh inconclusive (no result: Marburg entry inh, LASV entry inh)
Cc1ccc(NC(=O)Cn2cc(S(=O)(=O)Cc3cccc(Cl)c3)c3ccccc32)cc1C	LASV entry inh inconclusive (no result: HCV inh, Marburg entry inh, CHX counter, Shiga toxin inh)
CCOc1cc(NC(=S)NCC2CCCO2)c(OCC)cc1NC(=O)c1cccc(C)c1 (centres undefined)	HCV inh inconclusive, Marburg entry inh 1.6µM, FMDV inh 3.2µM, LASV entry inh inconclusive
CC1CCCc2sc3nc(NCc4ccco4)n4ncnc4c3c21 (centres undefined)	HCV inh inconclusive, Marburg entry inh inconclusive, CHX counter 24
CCC(NC(=O)c1cccc(Cn2cc([N+](=O)[O-])cn2)c1)c1ccc(C(C)C)cc1 (centres undefined)	HCV inh inconclusive, Marburg entry inh inconclusive, CHX counter 11
Cc1ccc(S(=O)(=O)Nc2c(C)n(C)n(-c3ccccc3)c2=O)cc1C(=O)NCc1ccco1	HCV inh 31.6µM, Marburg entry inh inconclusive, LASV entry inh inconclusive (no result: CHX counter, Shiga toxin inh)
COc1ccc(OCC(=O)Nc2cccc(-c3nc4ccccc4o3)c2)cc1	HCV inh 10µM, CHX counter 45, Shiga toxin inh 123
COc1ccccc1N(Cc1ccccc1)S(=O)(=O)c1cccc(C(=O)Nc2cc(C)ccn2)c1	HCV inh inconclusive, Marburg entry inh inconclusive, CHX counter 43.0, Shiga toxin inh 58.4, FMDV inh inconclusive, LASV entry inh inconclusive
O=C(c1ncn(Cc2ccccc2)c1C(=O)N1CCN(c2ccccc2)CC1)N1CCN(c2ccccc2)CC1	none (no result: Marburg entry inh, CHX counter, Shiga toxin inh, LASV entry inh)
CCOc1ccc(N=Nc2c(N)[nH][nH]c2=O)cc1	CHX counter 78.2, Shiga toxin inh 68.5, LASV entry inh inconclusive
Cc1cc(OCCOc2cccc3cccnc23)cc(C)c1Cl	HCV inh inconclusive, FMDV inh inconclusive, LASV entry inh inconclusive
COc1ccc(O)c(-c2cc(-c3ccc(F)cc3)n[nH]2)c1	HCV inh inconclusive, Marburg entry inh inconclusive, CHX counter 50.3, Shiga toxin inh 116.4
CCS(=O)(=O)c1ncc(Cl)c(C(=O)N2CCN(c3ccc(OC)cc3)CC2)n1	Marburg entry inh inconclusive, FMDV inh 31.6µM, LASV entry inh inconclusive (no result: HCV inh, CHX counter, Shiga toxin inh)
CC1CCCC(C)N1CC(O)Cn1c2ccccc2c2ccccc21 (centres undefined)	none (no result: Marburg entry inh, LASV entry inh)
Cc1cccc2cc3c(N)c(C(=O)N4CCOCC4)sc3nc12	HCV inh inconclusive, Marburg entry inh inconclusive, CHX counter 50, Shiga toxin inh 115, LASV entry inh 11µM
CCc1nnc(NC(=O)CCS(=O)(=O)c2ccccc2)s1	Marburg entry inh inconclusive, LASV entry inh inconclusive
CC(C)C[C@H]1COc2cc(N3CCN(Cc4ccccc4F)CC3)ccc2S(=O)(=O)N1	none (no result: HCV inh, Marburg entry inh, CHX counter, Shiga toxin inh, LASV entry inh)
